Tg IFNy HTS: T. gondii growth inhibition under IFN-gamma; Toxoplasma gondii growth in IFN-gamma-treated host cells; active compounds read low; activity change, negative = inhibition, % (test concentration not listed); 3.8% of 69,000 active; in the data active means activity change below about -70%, passing the limit was not always enough;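 further: host cells are HeLa cells infected with Toxoplasma gondii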
Each line names hits and unclear results; the compound was inactive in the other large screens. The entries come from a sample that favours hits as a whole.

Cc1cccn2cc(CNC(=O)c3cn(CC4CCCNC4)nn3)nc12 (stereo not drawn)	none
COCC(=O)N1CCc2ccc(=O)n(Cc3cccc(C)n3)c2CC1	none
CC(C)(C)c1ccc(C(=O)Nc2nc3ccccc3c(=O)s2)cc1	none
O=C1CSC(c2ccccc2)N1Nc1nc(N2CCOCC2)nc(N2CCOCC2)n1 (stereo not drawn)	none
Clc1ccc(C2C=C(c3ccccc3)Nc3ncnn32)cc1 (stereo not drawn)	Tg IFNy HTS -85
Cc1cccc(COCC2CC3OCCN(Cc4ccc(C)o4)C3C2)n1 (stereo not drawn)	none
O=C(Nc1cccc(F)c1)N1C[C@@H]2[C@H](c3ccccc31)[C@@H](CO)N2C(=O)Cc1ccccn1	none
COc1ccc(C2NC(C(=O)O)Cc3c2[nH]c2ccccc32)cc1CN1CCN(c2ccc(F)cc2)CC1 (stereo not drawn)	none
COC(=O)Nc1nc2ccc(C(=O)c3cccs3)cc2[nH]1	Tg IFNy HTS -87
O=C(CN1CCCC(c2cncc(-c3cccc(C(F)(F)F)c3)n2)C1)Nc1nccs1 (stereo not drawn)	none
COc1cccc(CC2(CO)CCN(c3ccc(C(C)=O)cn3)CC2)c1	none
Cc1ccc(C2(O)CCN(C(=O)c3ccc(Cn4ccnc4)o3)CC2)nc1	none
CCc1cccc(NC(=O)c2nc(Nc3ccccc3)c3ccccc3n2)c1	Tg IFNy HTS -72
Cc1cnc(N2CC(N3CCCCC3)C2)nc1N(C)C	none
COc1ccc(-c2nnc(-c3nc(Nc4cccc(OC)c4)c4ccccc4n3)o2)cc1	none
Cc1ccc(-c2nc(Cn3nnc(-c4nc(-c5ccc(OCC(C)C)cc5)no4)c3C)c(C)o2)cc1	none
COC(=O)c1cn([C@@H]2C[C@@H](C(=O)NCCc3cccc(Cl)c3)N(C3CCCC3)C2)nn1	none
CN(C)CCOCc1nnn2c1CN(CC1CCOCC1)CCC2	none
CC1C(=O)N(C)CCN1Cc1ccc(OCC(=O)N2CCOCC2)cc1 (stereo not drawn)	none
CC(=O)NCCc1csc(C2CCCN(C(=O)/C=C/c3ccccc3Cl)C2)n1 (stereo not drawn)	none
COc1ccc(Nc2nc(-c3ccc(OC)cc3)nc3ccccc23)cc1	none
CCN(CC)c1ccc(C(=C2C=CC(=[N+](CC)CC)C=C2)c2ccccc2)cc1	Tg IFNy HTS -74.1
CO[C@H]1CN(C)C(=O)c2cc(NC(=O)C3CC3)ccc2OC[C@H](C)N(Cc2cc(F)ccc2F)C[C@@H]1C	Tg IFNy HTS -72
CCOCC1CN(Cc2ccoc2)Cc2cn(C)nc21 (stereo not drawn)	none
COc1ccc(NC(=O)CN2C(=O)CCc3cc(S(=O)(=O)N4CCCCC4)ccc32)cc1OC	none
Nc1nnc(SCc2c(Cl)cccc2Cl)s1	none
CO[C@@H]1CN(C)C(=O)c2cc(NC(=O)c3cccc(F)c3)ccc2OC[C@@H](C)N(C)C[C@H]1C	none
COc1ccc(/C=C/C(=O)N2CCCC(c3nc(C)ncc3Cc3ccccc3)C2)cc1 (stereo not drawn)	none
CCc1ccc(S(=O)(=O)N2CCC3(CCCN(Cc4c(C)noc4C)C3)C2)cc1 (stereo not drawn)	Tg IFNy HTS -72
Cc1ccc(-c2nc(CN3C(=O)C(O)(c4ccccc4)c4ccccc43)c(C)o2)cc1 (stereo not drawn)	none
Cc1ccccc1C(=O)Nc1ccc(-c2nc(Cn3nc(C)c(C)c3C)c(C)o2)cc1	Tg IFNy HTS -97
Nc1cc(N2CCC3(CCNCC3)CC2)nc(N2CCOCC2)n1	none
Cc1oc(-c2ccc(C(=O)NCCc3ccc(Cl)cc3)cc2)nc1CN1CCc2ccccc21	none
CCOc1ccc(OCC)c(S(=O)(=O)Oc2cccc3ccc(C)nc23)c1	Tg IFNy HTS -93
Cc1ccc2[nH]cc(-c3ccc(CN)s3)c2c1	none
CCN1c2cc(C)ccc2-n2cccc2C12CCN(C(=O)Nc1ccccc1C(F)(F)F)CC2	none
COc1ccc(NC(=O)C2OC3OC(C)(C)OC3C3OC(C)(C)OC23)cc1 (stereo not drawn)	Tg IFNy HTS -94
COc1nc2c(cc1C(=O)N1Cc3cnn(CCO)c3C1)CCC2	none
COC(CNC(=O)c1cnn2ccn(C)c12)c1cccs1 (stereo not drawn)	none
O=C1CC(C(=O)NCCN2Cc3ccccc3OC(c3ccsc3)C2)c2ccccc21 (stereo not drawn)	none
COc1ccc(C2c3[nH]c4ccccc4c3CCN2C(=O)c2cccc(OC)c2)cc1 (stereo not drawn)	Tg IFNy HTS -99
CO[C@@H]1CN(C)C(=O)c2cc(NC(=O)c3ccc(Oc4ccccc4)cc3)ccc2OC[C@@H](C)NC[C@H]1C	Tg IFNy HTS -119
FC(F)(F)c1cccc(NC(=S)Nc2cccc(C(F)(F)F)c2)c1	none
CO[C@H]1CN(C)C(=O)c2cc(NC(=O)c3ccc(Oc4ccccc4)cc3)ccc2OC[C@H](C)NC[C@H]1C	Tg IFNy HTS -98
Cc1ccc2nc(SCC(=O)N3N=CCC3c3ccccc3)nc(C)c2c1 (stereo not drawn)	none
CCOc1ncccc1-c1cncnc1	none
CC(c1ccc(-c2ccc3c(c2)OCO3)cc1)N1CCOCC1 (stereo not drawn)	none
Cc1cccc(-c2nc(C)c(CCNC(=O)C(=O)Nc3c(C)cc(C)cc3C)s2)c1	Tg IFNy HTS -78.7
Cc1ccc(S(=O)(=O)N2CCC3(CCCN(Cc4c(C)noc4C)C3)C2)cc1 (stereo not drawn)	none
Cc1nc(C2CC2)ncc1C(=O)N(C)Cc1ccc2nsnc2c1	none
CN(C)C[C@@]12COC[C@@H]1CN(C(=O)COc1ccccc1)C2	none
CCCc1cc(=O)oc2cc(OS(=O)(=O)c3ccc(Cl)cc3)ccc12	none
COc1ccc(C(=O)Nc2ccc3c(c2)nc(C(F)(F)F)n3C)cn1	none
Cc1ccc(S(=O)(=O)N2CC[C@H]3[C@H](CC2)S(=O)(=O)CCN3CC(C)C)cc1	none
COc1ccc2c(c1)NC1(CCN(C(=O)c3ccc(Br)o3)CC1)c1cccn1-2	Tg IFNy HTS -79
O=C(CCSc1ccccn1)c1ccc(Cl)cc1	none
CC(C)n1cnnc1CN(C)Cc1ccc2c(c1)OC(F)(F)O2	none
O=C(CN1C(=O)[C@H]2CCCN2c2ncccc21)Nc1ccc2c(c1)OCCO2	none
Nc1ncnc2c1ncn2C1OC(COP(=O)(O)O)C(O)C1O (stereo not drawn) (tested in a mixture with another compound)	none
Cc1cccc(CNc2nc(-c3nnc(-c4ccc(F)cc4)o3)nc3ccccc23)c1	Tg IFNy HTS -101.0
COC(=O)c1c(NCCN2CCC(C)CC2)c2cccc(Cl)c2[nH]c1=O	none
CCCCC(=O)N1CCC2(CC1)Nc1ccc(Cl)cc1-n1cccc12	Tg IFNy HTS -108
CC(=O)N1CC2(CCN(CC(=O)O)CC2)c2cc(C)ccc21	none
COc1ccccc1N1CCN(C(=O)c2cc(C(C)(C)C)oc2C)CC1	Tg IFNy HTS -108
Cc1noc(C)c1COCC1OCCc2cn(C(C)C)nc21 (stereo not drawn)	none
CCOC(=O)Cc1ccc(NC(=O)N2CCC3(CC2)c2cccn2-c2ccc(C)cc2N3CC)cc1	none
CSc1ccc(-c2noc(-c3nnn(Cc4nc(-c5ccc(C)cc5)oc4C)c3C)n2)cc1	none
Cc1oc2c(c1C(=O)Nc1cccc(OCCN3CCOCC3)c1)CCCC2	none
CO[C@@H]1CN(C)C(=O)c2cc(NC(=O)c3cnccn3)ccc2OC[C@H](C)NC[C@H]1C	none
O=C(O)CSCCCC(=O)Nc1ccc(Br)cc1	none
CCc1ccccc1S(=O)(=O)N1CCc2nc(CNC(=O)C3CCC3)n(C)c2C1	Tg IFNy HTS -83.6
CN1CCN([C@@H]2CCN(c3ccc4ccccc4n3)C[C@H]2O)CC1	none
CCOc1cccc(CNc2c(C(=O)OC)c(=O)[nH]c3c(Cl)cccc23)c1	Tg IFNy HTS -81.8
COc1cc(N2CC[C@@H](N(C)C)[C@@H]2Cc2cnn(C)c2)ncn1	none
O=C(/C=C/c1ccccc1)NC(NC(=S)Nc1cccc2cccnc12)C(Cl)(Cl)Cl (stereo not drawn)	none
Cc1ccc(NC(=O)N2CCC3(CC2)Nc2cc(F)ccc2-n2cccc23)cc1F	none
Cc1ccc(-c2nnc(-c3nc(NCc4ccc(F)cc4)c4ccccc4n3)o2)cc1	none
NC(=O)[C@H]1CCCN1C(=O)c1ccc(OCC(=O)N2CCCCC2)cc1	none

Bioassay records: PubChem BioAssay, Broad Institute
